Screening data (PubChem BioAssay)
SRC3 TRFRET art: flags TR-FRET format artefacts in PPARgamma SRC-3 recruitment agonist screen | TR-FRET artefact counter-screen, PPARgamma/SRC-3 format; hits give high values | TR-FRET ratio at 8 µM | actives 0.39% (n = 99,000)
SRC2 TRFRET art: counter-screen for PPARgamma SRC-2 recruitment agonists: TR-FRET artefact; hits give high values; AID 1049; actives 0.4% (n = 200,000); TR-FRET ratio at 8 µM
PPARg SRC-3 ag: agonists of human PPARgamma SRC-3 coactivator recruitment | AID 731 | biochemical PPARgamma/SRC-3 coactivator recruitment assay | P37231 | activation, % at 8 µM | actives 0.26% (n = 200,000); in the data active = activation above about 23%;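 also: 0% = DMSO and 100% = reference agonist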
Target sequence (P37231 whole entry, looked up): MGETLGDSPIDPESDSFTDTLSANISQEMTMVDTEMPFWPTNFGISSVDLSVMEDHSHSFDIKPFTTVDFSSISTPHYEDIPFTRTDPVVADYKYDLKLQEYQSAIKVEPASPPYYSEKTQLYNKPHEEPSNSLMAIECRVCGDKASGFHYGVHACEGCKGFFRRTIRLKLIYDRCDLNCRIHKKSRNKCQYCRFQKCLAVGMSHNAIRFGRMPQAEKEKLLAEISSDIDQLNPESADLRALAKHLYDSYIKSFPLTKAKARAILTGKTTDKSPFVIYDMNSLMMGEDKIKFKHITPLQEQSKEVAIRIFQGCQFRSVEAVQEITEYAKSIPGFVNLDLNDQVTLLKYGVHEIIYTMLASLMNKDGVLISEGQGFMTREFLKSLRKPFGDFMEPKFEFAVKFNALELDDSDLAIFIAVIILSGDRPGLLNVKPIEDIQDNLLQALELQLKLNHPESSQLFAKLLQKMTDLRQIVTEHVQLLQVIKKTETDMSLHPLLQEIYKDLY
SRC1 TRFRET art: flags TR-FRET format artefacts in PPARgamma SRC-1 recruitment agonist screen; TR-FRET detection artefact counter-screen, emission ratio; hits give high values; TR-FRET ratio at 8 µM; actives 0.34% (n = 99,000); AID 1051; in the data active = TR-FRET ratio above about 2300
PPARg SRC1 recr: promotes SRC-1 coactivator recruitment by human PPARgamma; P37231; PPARgamma-SRC-1 coactivator recruitment biochemical assay; activation, % at 8 µM; actives 0.41% (n = 200,000); in the data active = activation above about 19%;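 also: 0% = DMSO and 100% = reference agonist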
PPARg SRC-2 ag: agonists of SRC-2 recruitment by human PPARgamma; PPARgamma LBD-SRC-2 recruitment, biochemical; activation, % at 8 µM; actives 0.34% (n = 200,000); in the data active = activation above about 22%;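 also: 0% = vehicle and 100% = reference agonist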
The depositor's hits bear a star; nt = no result given. Compounds with a hit are over-represented: about 0.84% of the library has one in this group of screens. Rule as the data show it, unless noted: active = TR-FRET ratio above about 2000; inactive = the rest.

SMILES	SRC3 TRFRET art	SRC2 TRFRET art	PPARg SRC-3 ag	SRC1 TRFRET art	PPARg SRC1 recr	PPARg SRC-2 ag
Cc1ccccc1N=Cc1cc2c(cc1O)OC(N)=C(C#N)C2c1ccccc1 (stereo not drawn)	1831	1668	2.6	2419*	13.5	9.3
COc1cc(OC)cc(C(=O)NCC(=O)OCC(=O)/C=C2/N(C)c3ccccc3C2(C)C)c1	1511	1591	-2.8	1763	1.8	-3.6
Cc1[nH]nc2c1C(c1ccsc1C)C(C#N)=C(N)O2 (stereo not drawn)	nt	1409	-5.4	nt	1.5	-1.0
Cc1ccc2c(c1)sc(=NC(=O)c1cccs1)n2C	3246*	1499	6.0	2965*	7.0	-1.4
S=c1[nH]c2ccc(Cl)cc2[nH]1	nt	1677	5.2	nt	5.0	23.6*
Cc1nc(SCC(=O)NC(C)c2ccccc2)c2oc3ccccc3c2n1 (stereo not drawn)	nt	1582	4.1	nt	6.2	5.7
CC(C)n1c(SCC(=O)NCc2ccco2)nc2c1c(=O)n(C)c(=O)n2C	nt	1612	-1.1	nt	20.3*	2.7
COc1cc(Cl)cc(C2NC(=S)NC(c3ccccc3)=C2C(C)=O)c1OCC(=O)O (stereo not drawn)	1644	1560	12.5	1936	5.6	13.1
CN(C)S(=O)(=O)c1ccc(Cl)c(NC(=O)CSc2nnnn2-c2ccc(O)cc2)c1	1580	2002*	1.5	2160	6.7	-3.4
CCOC(=O)c1c(C)c(-c2ccccc2)n(CC(=O)NCCCN(CC)CC)c1C	1346	1528	-1.7	1606	6.3	2.5
Cc1ccc2nc(SCC(=O)NCc3ccco3)c(C#N)cc2c1	nt	2312*	10.0	nt	10.5	16.4
O=C(CSc1ccc2nnc(-c3ccccn3)n2n1)NCc1ccc2c(c1)OCO2	nt	1984*	-1.7	nt	-5.3	28.1*
CSc1nc2ccccc2c(=O)n1C1CCOC(C)(C)C1 (stereo not drawn)	1491	1580	8.0	1942	12.5	-5.2
Cc1ccc(-c2csc(NC(=O)c3cccc(S(=O)(=O)N4CCN(C)CC4)c3)n2)cc1	1730	1523	-4.3	1995	3.5	5.2
O=C(CCc1ccccc1)NNC(=O)Cc1ccccc1	1573	1313	-0.8	1611	-7.3	-6.2
Cc1ccc2[nH]c(=O)c(CN(CCCN3CCOCC3)C(=O)Nc3ccc(Cl)cc3)cc2c1	1580	1630	-2.7	1654	-10.6	1.6
COC(=O)CN(n1cnnc1)S(=O)(=O)c1ccc(C)cc1	nt	1568	-5.3	nt	-0.1	4.5
Cc1ccc(/C=C2\SC(N3CCN(C(c4ccccc4)c4ccccc4)CC3)=NC2=O)o1	1578	1640	-5.9	1794	-4.4	-3.6
COc1cccc(C(=O)Nc2nc(-c3ccc(S(=O)(=O)N4CCOCC4)cc3)cs2)c1	nt	2385*	16.0	nt	0.4	3.9
COc1cccc(OCc2nc3c4cnn(-c5ccccc5)c4ncn3n2)c1	nt	1589	7.0	nt	9.9	3.5
C/C(=N\N1CCN(c2ccccc2)CC1)c1ccco1	1563	1644	-1.5	1872	2.4	-0.9
O=C(c1ccccc1)c1cccn1CC(=O)N1CCc2ccccc2C1	1632	1370	2.7	1625	-4.9	-6.7
O=C(O)CCCN=CC1=C(O)C(C(=O)c2ccccc2)CCC1=O (stereo not drawn)	nt	1451	6.6	nt	6.5	1.7
O=C(Nc1nc(-c2nc3ccccc3s2)cs1)C1COc2ccccc2O1 (stereo not drawn)	1956	1973*	9.8	2597*	9.0	17.4
COc1ccc(-c2nc(S(=O)(=O)c3ccccc3)c(N3CCOCC3)o2)cc1	1343	1502	0.4	1614	3.8	6.0
SMILES	SRC3 TRFRET art	SRC2 TRFRET art	PPARg SRC-3 ag	SRC1 TRFRET art	PPARg SRC1 recr	PPARg SRC-2 ag
Cc1ccc(S(=O)(=O)NCC(=O)NCC(=O)OCC(=O)N2CC(=O)Nc3ccccc32)cc1C	1485	1592	3.8	1656	4.4	3.9
CC(C)NC(=O)COC(=O)c1cccc(NS(=O)(=O)/C=C/c2ccccc2)c1	1709	1606	2.9	1751	-1.7	21.9*
O=C(O)CCCC(=O)N1CCN(C(c2ccccc2)c2ccccc2)CC1	1490	1569	2.6	1891	8.0	9.3
COc1ccccc1OCc1nc2ccccc2[nH]1	nt	1592	-6.0	nt	-3.3	23.3*
COc1ccc(NC(=O)c2ccc(Oc3ncccn3)cc2)cc1	1455	1243	-5.3	1628	-4.7	-1.8
COc1ccc(-c2[nH]c3ccccc3c2SCCNC(=O)c2ccccc2)cc1	2781*	1807	4.1	2021	8.4	23.8*
